Test [1] is described as follows: inhibitors of TNFa-induced NFkB p65 translocation, primary screen, imaging, HUVEC, MLSMR starter and 10KST1 sets (AID 438;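 active = inhibition above 20% together with a positive visual image hit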;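 also: compound added about 3h40 before a 20 min TNFalpha stimulation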;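 as to inhibition: signal is the nuclear over cytoplasmic p65 intensity ratio per well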). Particulars: HUVEC TNFa-induced p65 nuclear translocation; cell count: measured here: nuclei count (cytotoxicity indicator), at 2.08 µM; inhibition: at 2 µM, stronger effect = higher value, 0% TNFa-plus-vehicle, 100% no-TNFa wells.
Test [2] can be described thus: inhibitors of mutant huntingtin aggregation, primary screen, imaging, exon1htt(103Q)mCFP cells, high-content imaging (AID 483;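 active = visual image review flags a hit and inhibition of aggregation exceeds 20%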;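 also: compound exposure lasted 3 days before fixation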;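 as to nuclei count: percent of the per-plate median nuclei count of sample wells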). The following applies: exon1htt(103Q)mCFP cell line, aggregate imaging, at 2 µM; inhibition of aggregation: stronger effect = higher value; nuclei count: measured here: cell count, toxicity.
A short description of test [3]: inhibitors of E-selectin induction by TNFa, primary screen, imaging, HUVEC, immunofluorescence, MLSMR starter and 10KST1 sets (AID 487;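 active = visually confirmed hit in the image check and inhibition above 20%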;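 as to inhibition: signal is fraction of cell area covered by stained E-selectin grains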;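 as to nuclei count: 100% = median nuclei count of all wells on the same plate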). The following applies: HUVEC TNFalpha-induced E-selectin immunofluorescence imaging, at 2 µM; inhibition: stronger effect = higher value; nuclei count: measured here: cell number, toxicity.
Test [4] has as its target Voltage-gated potassium channel subunit beta-2 (Rattus norvegicus) (UniProt P62483). Nature of the test: KvBeta enzyme negative modulators, primary screen, biochemical, NADPH fluorescence (AID 622;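 active = fluorescence slope higher than the sample average by over 3 SD, cut at about -0.22 in these data, passing the limit was not always enough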;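 also: slope of raw intensity against log time taken from 70 to 1610 s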). Particulars: recombinant KvBeta, 4-cyanobenzaldehyde reduction, at 10 µM, stronger effect = higher value.
Test [5] has the same target. Nature of the test: KvBeta positive modulators, primary screen, biochemical, NADPH fluorescence (AID 623;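 active = NADPH fluorescence slope more negative than the mean of all samples by about 3 SD, 99.7% confidence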;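 also: fluorescence intensity change per second fitted from 20 to 320 s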). Particulars: Recombinant KvBeta, NADPH fluorescence decrease slope, 10 min; at 10 µM; stronger effect = lower value.
For test [6], the target named is Alpha-2C adrenergic receptor (Homo sapiens) (UniProt P18825). Nature of the test: modulators of alpha2C/GIRK thallium flux, primary screen, cell-based, HEK293 alpha2C/GIRK1/2 (AID 624;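 active = fluorescence slope after compound addition differing from the mean of all screened samples at 99.7% confidence, in either direction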;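 also: slope of fluorescence ratio to pre-addition baseline per second over 15 to 24 s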). Particulars: thallium flux BTC fluorescence, at 10 µM, actives lie on both sides.
Sequence of Alpha-2C adrenergic receptor (Homo sapiens) (P18825 whole entry, looked up): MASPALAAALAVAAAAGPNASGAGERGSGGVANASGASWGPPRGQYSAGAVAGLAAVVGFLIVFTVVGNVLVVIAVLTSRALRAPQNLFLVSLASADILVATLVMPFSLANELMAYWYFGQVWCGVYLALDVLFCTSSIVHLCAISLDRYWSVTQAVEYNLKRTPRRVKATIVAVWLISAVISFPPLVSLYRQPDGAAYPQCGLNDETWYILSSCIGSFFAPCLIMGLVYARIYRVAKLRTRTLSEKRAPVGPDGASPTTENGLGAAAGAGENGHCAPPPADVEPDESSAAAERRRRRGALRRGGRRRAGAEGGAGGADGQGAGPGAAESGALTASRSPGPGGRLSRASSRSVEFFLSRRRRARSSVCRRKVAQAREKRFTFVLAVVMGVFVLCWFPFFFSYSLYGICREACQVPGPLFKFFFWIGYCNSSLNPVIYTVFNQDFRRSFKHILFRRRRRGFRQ
A short description of test [7]: inhibitors of Sendai virus-induced IRF3 signaling, primary screen, TLR/RLR signaling modifier project, cell-based, Sendai virus stimulus, luciferase, 10K MLSCN set (AID 602276;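 active = inhibition at or above 50% at 10 µM; inactive = inhibition below 50%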;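 also: firefly luciferase from ISG56 promoter only with Renilla not read in this screen; 0% = Sendai virus plus DMSO and 100% = medium plus DMSO without virus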). Particulars: HEK293 RL24 IRF3 luciferase reporter, at 10 µM, stronger effect = higher value. (In general: In a reporter assay the amount or activity of a reporter protein is the signal.)
The nature of test [8]: inhibitors of poly I:C-induced TLR3 signaling, primary screen, cell-based, poly I:C stimulus, luciferase, 10K MLSCN set (AID 602277). The following applies: HEK293-TLR3 RL24 IRF3 luciferase reporter, at 10 µM, stronger effect = higher value.

A word on the inhibition: it is the relative decrease from the control value, in per cent.

Active and inactive are the calls of the source.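 The calls were made as follows, unless noted: active = inhibition of the reporter signal at or above 50%; inactive = inhibition below 50%.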

Sequence of Voltage-gated potassium channel subunit beta-2 (Rattus norvegicus) (P62483 whole entry, looked up): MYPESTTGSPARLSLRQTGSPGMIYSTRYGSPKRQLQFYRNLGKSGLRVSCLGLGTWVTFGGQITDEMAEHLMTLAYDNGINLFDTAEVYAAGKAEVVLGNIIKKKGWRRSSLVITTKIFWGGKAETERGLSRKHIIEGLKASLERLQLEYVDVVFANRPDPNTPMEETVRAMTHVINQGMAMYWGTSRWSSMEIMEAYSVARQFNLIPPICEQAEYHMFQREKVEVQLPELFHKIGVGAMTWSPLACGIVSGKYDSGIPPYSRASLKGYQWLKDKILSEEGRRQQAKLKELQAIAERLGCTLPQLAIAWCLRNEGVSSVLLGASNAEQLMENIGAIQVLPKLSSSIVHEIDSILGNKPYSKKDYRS

As to `Cc1ccc(O)c(-c2cc(C(=O)Nc3ccc(S(=O)(=O)N4CC(C)OC(C)C4)cc3)[nH]n2)c1` (centres undefined), in test [1], the cell count was found to be 371. Also, the inhibition is 6.2% (inactive) in test [1], 0.1% (inactive) in test [3], 22.4% (inactive) in test [7] and 43.5% (inactive) in test [8]. Moreover, in test [2], the inhibition of aggregation is 0.4% (inactive). The nuclei count was determined as 97.2% in test [2] and 92.7% in test [3]. Further, the fluorescence slope in test [4] was -0.478 (inactive). Further, the NADPH fluorescence slope in test [5] is -0.000199 (inactive). The slope in test [6] was 0.00494 (inactive).

`Cc1sc2nc(SCC(=O)Nc3c(C)n(C)n(-c4ccccc4)c3=O)n(C)c(=O)c2c1C`: the cell count in test [1] amounted to 556. Also, the inhibition in test [1] was -8.3% (inactive); in test [3], 13.4% (inactive); in test [7], 5.86% (inactive); in test [8], -5.09% (inactive). Also, the inhibition of aggregation in test [2] is 9% (inactive). Further, the nuclei count came to 74.8% in test [2] and 118% in test [3]. In test [4], the fluorescence slope was -0.376 (inactive). Further, the NADPH fluorescence slope in test [5] was 1e-05 (inactive). Further, the slope in test [6] was 0.00842 (inactive).

On to `COCCCNC(=O)c1ccc(CS(=O)(=O)c2ccc(OC)cc2)o1`, for which the cell count in test [1] was found to be 696. Further, the inhibition in test [1] was -8.1% (inactive); in test [3] it was -54.8% (inactive); in test [7], 7.18% (inactive); in test [8], 13.8% (inactive). Also, in test [2], the inhibition of aggregation was 5.6% (inactive). The nuclei count is 101% in test [2] and 115% in test [3]. In test [4], the fluorescence slope was -0.519 (inactive). Moreover, the NADPH fluorescence slope in test [5] is -5.8e-05 (inactive). Moreover, the slope in test [6] was 0.00615 (inactive).

Consider `O=C(CSc1nnc(Cn2c(=O)sc3ccccc32)n1-c1ccccc1)Nc1nccs1`, for which the cell count in test [1] was found to be 645. The inhibition in test [1] was 1.8% (inactive); in test [3], -7.4% (inactive); in test [7], 2.86% (inactive); in test [8], 16.4% (inactive). Further, the inhibition of aggregation in test [2] was 9.1% (inactive). For the same compound, the nuclei count in test [2] was determined as 110%; in test [3], 104%. Moreover, the fluorescence slope in test [4] was -0.58 (inactive). Besides, in test [5], the NADPH fluorescence slope is -2.9e-05 (inactive). For the same compound, the slope in test [6] was 0.00712 (inactive).

Regarding `CC(=O)c1cc2c(cc1NC(=O)CN1CCN(C(=O)c3ccco3)CC1)OCO2`, the cell count in test [1] came to 410. Also, the inhibition was -6.1% (inactive) in test [1], -58.5% (inactive) in test [3], 4.38% (inactive) in test [7] and 25.7% (inactive) in test [8]. In addition, in test [2], the inhibition of aggregation was 13.3% (inactive). Also, the nuclei count in test [2] was 44.6%; in test [3] it was 113%. Moreover, the fluorescence slope in test [4] was -0.548 (inactive). For the same compound, the NADPH fluorescence slope in test [5] was -3.4e-05 (inactive). The slope in test [6] is 0.00807 (inactive).

Consider `CC(C)COC(=O)C1[C@H]2C(=O)N(Cc3cccs3)C[C@]23C=C[C@H]1O3` (some centres undefined), for which the cell count in test [1] turned out to be 483. The inhibition is 3.3% (inactive) in test [1], -44.8% (inactive) in test [3], 9.95% (inactive) in test [7] and 32.4% (inactive) in test [8]. Also, the inhibition of aggregation in test [2] was -2.4% (inactive). Moreover, the nuclei count in test [2] was found to be 97.4%; in test [3], 127%. In addition, the fluorescence slope in test [4] is -0.393 (inactive). In addition, in test [5], the NADPH fluorescence slope is -1.4e-05 (inactive). Also, in test [6], the slope was 0.00385 (inactive).

Consider `Cc1ccccc1NC(=O)CSc1nnc(Cc2cccn2C)n1-c1ccc(F)cc1`, for which, in test [1], the cell count came to 813. For the same compound, the inhibition was 4.2% (inactive) in test [1], -61% (inactive) in test [3], -3.98% (inactive) in test [7] and 29.4% (inactive) in test [8]. For the same compound, the inhibition of aggregation in test [2] is 0% (inactive). The nuclei count in test [2] is 98.8%; in test [3] it was 114%. For the same compound, the fluorescence slope in test [4] is -0.618 (inactive). The NADPH fluorescence slope in test [5] is 1.1e-05 (inactive). In addition, the slope in test [6] was 0.00577 (inactive).

For the compound `COc1ccc(-c2nc(C)c(C(C)=O)n2O)cc1OC`, the cell count in test [1] is 385. Also, the inhibition is 2.7% (inactive) in test [1], -127% (inactive) in test [3], -2.76% (inactive) in test [7] and 10.1% (inactive) in test [8]. Moreover, the inhibition of aggregation in test [2] is 3.6% (inactive). In addition, the results for the nuclei count in test [2] and in test [3] were 102% and 106%, respectively. For the same compound, in test [4], the fluorescence slope was -0.355 (inactive). Also, the NADPH fluorescence slope in test [5] was -2.6e-05 (inactive). In test [6], the slope is 0.00569 (inactive).

Regarding `CCOC(=O)c1cc2c(=O)n3ccccc3nc2n(CCCOC)c1=NC(=O)C(C)(C)C`, in test [1], the cell count stood at 656. Moreover, the inhibition in test [1] was 2.6% (inactive); in test [3], -203% (inactive); in test [7], 7.96% (inactive); in test [8], 16.3% (inactive). Further, the inhibition of aggregation in test [2] was 39.3% (active). For the same compound, the nuclei count was 86.8% in test [2] and 95.3% in test [3]. The fluorescence slope in test [4] is -0.348 (inactive). For the same compound, the NADPH fluorescence slope in test [5] was 7.9e-06 (inactive). The slope in test [6] was 0.00456 (inactive).

Turning to `COc1cc(C2c3c(n[nH]c3C)C(=O)N2c2ccc(C)cc2)ccc1O` (centres undefined), the cell count in test [1] is 335. For the same compound, the inhibition is -8.1% (inactive) in test [1], -34.1% (inactive) in test [3], 3.65% (inactive) in test [7] and -2.36% (inactive) in test [8]. Further, in test [2], the inhibition of aggregation was -6% (inactive). The nuclei count is 86.3% in test [2] and 112% in test [3]. Moreover, in test [4], the fluorescence slope is -0.586 (inactive). The NADPH fluorescence slope in test [5] was -2.8e-05 (inactive). In addition, in test [6], the slope was 0.00346 (inactive).

For `COc1ccc(OC)c(-n2nnnc2SCC(=O)NCc2ccc3c(c2)OCO3)c1`, the cell count in test [1] was 324. The inhibition is -12.5% (inactive) in test [1], -26.8% (inactive) in test [3], 18% (inactive) in test [7] and -14.2% (inactive) in test [8]. Also, in test [2], the inhibition of aggregation is -18.9% (inactive). Also, the values for the nuclei count in test [2] and in test [3] were 101% and 109%, respectively. In addition, in test [4], the fluorescence slope is -0.604 (inactive). In addition, the NADPH fluorescence slope in test [5] was -1.7e-05 (inactive). In test [6], the slope was 0.00401 (inactive).

As for `CCC(C)(C(=O)NC1CCCC1)N(Cc1cccs1)C(=O)Cc1cccs1` (centres undefined), the cell count in test [1] was determined as 698. Moreover, the inhibition in test [1] is -0.9% (inactive); in test [3], -7.8% (inactive); in test [7] it was 14.4% (inactive); in test [8], 44.6% (inactive). The inhibition of aggregation in test [2] is 21% (inactive). Also, the nuclei count in test [2] is 127%; in test [3], 112%. The fluorescence slope in test [4] was -0.473 (inactive). Further, the NADPH fluorescence slope in test [5] is -0.000168 (inactive). The slope in test [6] was 0.00631 (inactive).

Consider `O=C(O)CSC1CC(=O)N(c2ccc(Cl)c(Cl)c2)C1=O` (centres undefined), for which the cell count in test [1] was found to be 754. The inhibition is -2.8% (inactive) in test [1], 4.8% (inactive) in test [3], 3.92% (inactive) in test [7] and 8.23% (inactive) in test [8]. Further, the inhibition of aggregation in test [2] is 11.7% (inactive). In addition, the results for the nuclei count in test [2] and in test [3] were 88.4% and 114%, respectively. Moreover, the fluorescence slope in test [4] was -0.304 (inactive). For the same compound, in test [5], the NADPH fluorescence slope was -5.1e-05 (inactive). The slope in test [6] is 0.00566 (inactive).

As to `CCOC(=O)Cn1c(CN2CCOCC2)nc2c1c(=O)[nH]c(=O)n2C`, the cell count in test [1] is 507. Also, the inhibition was -1% (inactive) in test [1], -6% (inactive) in test [3], 15.2% (inactive) in test [7] and 27.7% (inactive) in test [8]. In addition, the inhibition of aggregation in test [2] is -19.1% (inactive). Further, the nuclei count in test [2] turned out to be 102%; in test [3], 118%. Also, in test [4], the fluorescence slope is -0.601 (inactive). Besides, the NADPH fluorescence slope in test [5] was -4.7e-05 (inactive). Moreover, the slope in test [6] was 0.00569 (inactive).

Values taken from PubChem BioAssay.
